This is an account of results in paper PMC10668032, “Altered binding affinity of SIX1-Q177R correlates with enhanced WNT5A and WNT pathway effector expression in Wilms tumor”.

The full ranking holds about 33,000 sequences; the median of “e-score” is about -0.05, and the highest 2% start at about 0.38. The entries come from a sample that favours the highest values as a whole.

The target of the experiment is T1, SIX1-Q177R homeodomain (human, UniProt Q15475 108-198, Q177R).
T1 sequence: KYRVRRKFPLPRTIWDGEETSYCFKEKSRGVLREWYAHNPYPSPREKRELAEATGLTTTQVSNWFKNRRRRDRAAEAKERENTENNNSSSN
The experiment is described as follows: universal protein binding microarray; Universal all-10-mer PBM (8x60K, AMADID 030236), 300 nM GST-tagged protein, Alexa Fluor 488 anti-GST; buffer, salt, pH and temperature not stated (as in Berger); high values mean tight binding. To be noted: protein: ivt; tags: N-terminal GST; dsDNA, one strand shown. The essentials: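 Binding was expressed as 8-mer E-scores calculated with the Universal PBM Analysis Suite. The GST-tagged homeodomains, made by in vitro transcription/translation, were applied in duplicate at 300 nM final concentration to universal 'all 10-mer' protein binding microarrays (8×60K format).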
Regarding ACGTGGTG, the binding signal was found to be 0.3594 ± 0.00155 E-score. Next, GTTCCGTA: 0.188 ± 0.0176 E-score. The same measure for TAGTAGCA: 0.159 ± 0.00204 E-score. As to AGTATACA, the binding signal stood at 0.235 ± 0.0155 E-score. As for CTCCCCCA, the binding signal stood at 0.176 ± 0.0255 E-score. As to ATGGTGTC, the binding signal was 0.486 ± 0.00186 E-score. The same measure for CTCCCCTA: 0.159 ± 0.0508 E-score; for ACACCGCG: 0.4808 ± 0.00187 E-score. For the sequence CCGTACAC, the binding signal was 0.418 ± 0.00993 E-score. In the case of GTCACACA, the binding signal amounted to 0.215 ± 0.0441 E-score. The same measure for ACACTGGG: 0.412 ± 0.0164 E-score. With CAAGTGTA, the binding signal was found to be 0.392 ± 0.0272 E-score.

Consider AGTGTTCA, for which the binding signal worked out at 0.343 ± 0.0114 E-score. For AATACACA, the binding signal was determined as 0.188 ± 0.0145 E-score. Turning to CACGGAGC, the binding signal was 0.163 ± 0.00672 E-score. With GGAGGGTA, the binding signal was 0.224 ± 0.0107 E-score. The same measure for CCACTTCC: 0.16 ± 0.0569 E-score.

With GTGTGTCA, the binding signal was 0.369 ± 0.0056 E-score. For ATCCACTC, the binding signal was 0.203 ± 0.0237 E-score. The same measure for ACACGTGA: 0.34 ± 0.0135 E-score; for CACCAGCC: 0.239 ± 0.0131 E-score.

With ACACCATA, the binding signal stood at 0.459 ± 0.00633 E-score. Next, ATACCCAC: 0.196 ± 0.0233 E-score; CCTTGTAA: 0.244 ± 0.024 E-score; TGTGTTAA: 0.171 ± 0.00303 E-score. Take CAAGGGTA: the binding signal stood at 0.19 ± 0.0194 E-score. Consider CCACACTC, for which the binding signal came out at 0.308 ± 0.014 E-score. For AAGTACCC, the binding signal is 0.2054 ± 0.000912 E-score. As to CACCCAAA, the binding signal worked out at 0.255 ± 0.0189 E-score.

With GTACTCGA, the binding signal came out at 0.19 ± 0.0242 E-score. AGGGGTAC: the binding signal is 0.273 ± 0.0106 E-score.

On to ACCCAACA, for which the binding signal came out at 0.251 ± 0.0117 E-score. As for CCACGGGG, the binding signal was 0.194 ± 0.0115 E-score. ACAACCCC: the binding signal was found to be 0.207 ± 0.03 E-score. Consider CTGGACAC, for which the binding signal worked out at 0.406 ± 0.0173 E-score. The same measure for CTTTGACA: 0.219 ± 0.022 E-score. Turning to ATCGGTGC, the binding signal came out at 0.204 ± 0.0156 E-score. As to ACACGTGC, the binding signal amounted to 0.383 ± 0.0133 E-score. Turning to AACACCGT, the binding signal was found to be 0.4669 ± 0.00366 E-score. Turning to CGGGCGAC, the binding signal amounted to 0.215 ± 0.0122 E-score. Take GGGTATTA: the binding signal is 0.161 ± 0.054 E-score. The same measure for ACACCCTA: 0.4661 ± 0.00184 E-score; for GGGTAGTA: 0.161 ± 0.0206 E-score; for CGGGAACA: 0.157 ± 0.0155 E-score.

Turning to CTGTGACA, the binding signal is 0.21 ± 0.00229 E-score. On to CGTGTAAG, for which the binding signal amounted to 0.428 ± 0.0306 E-score. ATGTGTAG: the binding signal was determined as 0.183 ± 0.0469 E-score. GGGTGTTA: the binding signal stood at 0.475 ± 0.00715 E-score. Take CACCCAGA: the binding signal was found to be 0.189 ± 0.0293 E-score. For the sequence GTGTTTAA, the binding signal was 0.375 ± 0.015 E-score. As to GGGTGACA, the binding signal came out at 0.302 ± 0.0147 E-score. As for GTGTAAGA, the binding signal worked out at 0.411 ± 0.0296 E-score.

As to CACCCCTC, the binding signal turned out to be 0.3928 ± 0.00375 E-score.

As to TGTACCAA, the binding signal stood at 0.164 ± 0.0254 E-score. As to CCGACTCG, the binding signal was determined as 0.159 ± 0.0511 E-score. For the sequence ATTGGTGC, the binding signal was 0.1599 ± 0.00112 E-score. Consider ATTCACAC, for which the binding signal is 0.348 ± 0.0127 E-score. The same measure for GGGGCGTA: 0.159 ± 0.0113 E-score; for ATGGGGTG: 0.342 ± 0.0155 E-score. As to CGTGTCAG, the binding signal came out at 0.441 ± 0.0089 E-score. For GCACCCAC, the binding signal is 0.194 ± 0.0207 E-score. For ACCAGAAT, the binding signal is 0.161 ± 0.0505 E-score. Regarding AACACCCC, the binding signal stood at 0.4753 ± 0.00361 E-score. In the case of CACGAAAA, the binding signal came to 0.157 ± 0.0159 E-score. As to GGTACACC, the binding signal was 0.4848 ± 0.00354 E-score. Consider ACGAGGTG, for which the binding signal came out at 0.251 ± 0.0125 E-score. For the sequence GATACTCA, the binding signal amounted to 0.16 ± 0.00991 E-score. Take ACGTGTCC: the binding signal was found to be 0.347 ± 0.017 E-score. For the sequence ACCTTACA, the binding signal amounted to 0.192 ± 0.02 E-score. On to CGAGACAC, for which the binding signal amounted to 0.389 ± 0.0103 E-score.

In the case of AGCCACAC, the binding signal was 0.208 ± 0.0231 E-score. Next, CGTTGGTA: 0.151 ± 0.00584 E-score. Next, AAACACTT: 0.252 ± 0.0426 E-score; ACGCGCAG: 0.175 ± 0.0335 E-score. Next, CCCCCCGC: 0.248 ± 0.0302 E-score; CACGTGGG: 0.16 ± 0.0172 E-score; CACGGATG: 0.155 ± 0.0314 E-score. Take AATAGGTG: the binding signal was 0.207 ± 0.0434 E-score.

As to CCCCTACG, the binding signal was determined as 0.181 ± 0.00578 E-score.

For the sequence CACACTGC, the binding signal worked out at 0.258 ± 0.0222 E-score. For the sequence CAGTACAC, the binding signal was 0.433 ± 0.00665 E-score. Turning to ACTGTACA, the binding signal is 0.223 ± 0.00571 E-score. ACACGCCT: the binding signal turned out to be 0.416 ± 0.0145 E-score. For the sequence GAGTGTGA, the binding signal was 0.29 ± 0.0218 E-score. For ACTAGGTG, the binding signal is 0.218 ± 0.00902 E-score.

Take GACGCCCC: the binding signal is 0.182 ± 0.00373 E-score.

For AAGTGTTG, the binding signal was determined as 0.289 ± 0.02 E-score.
